Assay results from PubChem BioAssay (NCATS).
Active and inactive are the calls of the source. Calls come from the whole dose curve; as a rule, active = well fitted curve in the direction sought with a large enough effect; inconclusive = small, poorly fitted or top-dose-only effect, or another doubt; inactive = no such curve, though single readings can be large or run the other way.

Target: Thyrotropin receptor (Homo sapiens) (UniProt P16473)
Test: qHTS Assay for Antagonists of the Thyroid Stimulating Hormone Receptor (AID 488980)
Conditions: TSHR-expressing cells, cAMP antagonist read-out; series mostly up to 57.5 µM
Source text: TSH is an alpha/beta heterodimeric glycoprotein hormone secreted from the anterior pituitary gland which belongs to the glycoprotein hormone family. The actions of TSH are mediated by a seven-transmembrane receptor, which upon TSH binding couples preferentially to the G-alpha (s) protein (Gs), resulting in activation of adenylate cyclase and increase in cyclic adenosine 3', 5' monophosphate (cAMP). The TSH receptor (THSR) is mainly expressed in thyroid follicular cells and regulates their growth and function. This cell based assay was conducted on a TSHR transfected HEK 293 cell line, measuring cAMP stimulation using antibody-based Homogeneous Time Resolved Fluorescence (HTRF).
Our goal is to identify small molecules that will inhibit (antagonize) the thyroid-stimulating hormone receptor (TSHR), a member of the 7 transmembrane-spanning receptor (7TMR) family of cell surface receptors. TSHR-mediated hyperthyroidism is important in thyroid pathology. The development of small molecule antagonists of TSHR may lead to therapeutic approaches for TSHR-mediated hyperthyroidism caused by constitutively activating mutations or stimulating auto-antibodies associated with Graves' disease. Graves' disease is the leading cause of hyperthyroidism and is caused by autoantibodies that stimulate TSHR (TsAbs) causing thyroid growth and unregulated overproduction of thyroid hormones and existing treatments have liabilities (agranulocytosis). In addition, TSHRs are known to be expressed in multiple extrathyroidal tissues including bone, brain, kidney, testis, fat and cells of the immune system but the role of the TSHR in these tissues is not clear. Therefore, TSHR antagonists/inverse agonists could be used as probes of extrathyroidal TSHR function. Finally, TSHR inverse agonists, which are a subclass of antagonists that inhibit agonist-independent (or basal or constitutive) TSHR signaling, could be used to inhibit TSH-independent signaling in patients with recurrent or metastatic thyroid cancer who are receiving thyroid hormone to suppress TSH.
An anti cAMP antibody contains a fluorescent cryptate tag (excitation 337 nm; emission 620 nm) and the acceptor is cAMP-d2 (excitation 620 nm; emission 665 nm). When antibody and cAMP-d2 interact and are excited by a 337 nm light, a FRET occurs resulting in emission at 665 nm. The assay is competition between cAMP-d2 and cAMP (from the cell lysate). The homogeneous protocol allows for one step dispense after stimulation that is automation friendly.
Step, Parameter, Value, Description
1, Cells, 3 uL, 2000 TSHR freshly harvested cells/well 1536 TC treated White solid bottom plate (Cells resuspended in 10 mM HEPES buffered HBSS and 70 uM RO 20-1724)
2, Compound, 23 nL, Libraries and controls
3, Compound, 1 uL, EC80 TSH (4 nM final)
5, Reagent, 2 uL, cAMP antibody diluted 1:20 in lysis buffer
6, Time, 30 minutes, Room temperature
7, Detector, HTRF settings, Viewlux

Thyrotropin receptor (Homo sapiens), sequence (P16473 whole entry, looked up): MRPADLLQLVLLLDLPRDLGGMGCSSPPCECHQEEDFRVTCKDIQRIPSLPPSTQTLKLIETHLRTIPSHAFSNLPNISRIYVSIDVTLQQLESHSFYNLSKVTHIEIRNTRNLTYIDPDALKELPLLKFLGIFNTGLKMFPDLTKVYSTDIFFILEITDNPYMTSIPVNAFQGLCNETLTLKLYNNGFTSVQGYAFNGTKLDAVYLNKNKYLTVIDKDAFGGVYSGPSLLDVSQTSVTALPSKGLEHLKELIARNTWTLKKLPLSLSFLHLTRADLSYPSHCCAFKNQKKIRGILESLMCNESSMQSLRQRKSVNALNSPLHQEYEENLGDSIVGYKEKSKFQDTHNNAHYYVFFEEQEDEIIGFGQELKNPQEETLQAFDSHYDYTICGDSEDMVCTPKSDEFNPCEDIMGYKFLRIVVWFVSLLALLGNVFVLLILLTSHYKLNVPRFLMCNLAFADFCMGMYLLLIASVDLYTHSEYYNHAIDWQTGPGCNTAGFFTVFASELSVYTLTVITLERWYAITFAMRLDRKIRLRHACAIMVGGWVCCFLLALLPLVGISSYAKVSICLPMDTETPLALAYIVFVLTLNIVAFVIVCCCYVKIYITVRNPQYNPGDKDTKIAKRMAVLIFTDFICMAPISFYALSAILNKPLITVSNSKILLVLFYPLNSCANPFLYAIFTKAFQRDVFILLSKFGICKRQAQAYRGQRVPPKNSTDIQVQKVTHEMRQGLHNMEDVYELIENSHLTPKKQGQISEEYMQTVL

Question: With `O=[N+]([O-])c1cc(O)c(O)c([N+](=O)[O-])c1` as the compound, how does the outcome read?
Answer: The outcome was “inactive”.

Question: Which outcome does the source give for `CCN(CC)c1ncnc2c1ncn2[C@@H]1O[C@H](COP(=O)(O)OP(=O)(O)C(Br)(Br)P(=O)(O)O)[C@@H](O)[C@H]1O` here?
Answer: The outcome was “inactive”.

Question: `C=CCN1CC[C@]23c4c5ccc(O)c4O[C@H]2/C(=N/NC(=O)c2ccccc2)CC[C@@]3(O)[C@H]1C5` was tested. Which outcome did it give?
Answer: Its outcome is “inactive”.

Question: For `C[N+]1(C)CCC(OC(=O)C(c2ccccc2)c2ccccc2)CC1`, which outcome is on record?
Answer: Its outcome is “inactive”.

Question: Which outcome does the source give for `O=P(O)(O)C(Cl)(Cl)P(=O)(O)O` here?
Answer: Its outcome is “inactive”.

Question: `Oc1ccc2c3c1O[C@H]1c4[nH]c5ccccc5c4C[C@@]4(O)C(C2)N(CC2CC2)CCC314` (stereo not given in full) was tested. Which outcome did it give?
Answer: The outcome was “inactive”.

Question: For `OCc1cnc[nH]1`, which outcome is on record?
Answer: Its outcome is “inactive”.

Question: With `CCCN1CC[C@@H]2c3cc(O)ccc3CC[C@@H]21` as the compound, how does the outcome read?
Answer: Its outcome is “inactive”.

Question: `CC(C)(C)c1o[nH]c(=O)c1CC(N)C(=O)O` (stereo not given) was tested. Which outcome did it give?
Answer: Its outcome is “inactive”.

Question: `CC(N)c1cccc(Cl)c1Cl` (stereo not given) was tested. Which outcome did it give?
Answer: The outcome was “inactive”.

Question: How did the outcome turn out when `Cc1c2ccncc2c(C)c2c1[nH]c1ccccc12` was run?
Answer: The outcome was “inactive”.

Question: With `CN1CCC(c2c[nH]c3ccc(O)cc23)CC1` as the compound, how does the outcome read?
Answer: The outcome was “inactive”.

Question: With `CN1C2CCC1CC(OC(c1ccccc1)c1ccc(Cl)cc1)C2` (stereo not given) as the compound, how does the outcome read?
Answer: Its outcome is “inactive”.

Question: For `NC(Cc1ccc(N(CCCl)CCCl)cc1)C(=O)O` (stereo not given), which outcome is on record?
Answer: The outcome was “inactive”.

Question: For `CCCN(CCC)C1Cc2cc(OC)c(OC)cc2C1`, which outcome is on record?
Answer: Its outcome is “inactive”.

Question: Which outcome does the source give for `NC(N)=Nc1ccc2[nH]c3c(c2c1)C[C@@]1(O)[C@H]2Cc4ccc(O)c5c4[C@@]1(CCN2CC1CC1)[C@H]3O5` here?
Answer: The outcome was “inactive”.

Question: For `COc1ccc2[nH]c3c(c2c1)CCNC3`, which outcome is on record?
Answer: The outcome was “inactive”.

Question: `COc1ccc2c(c1)[C@@]13CCCC[C@H]1[C@@H](C2)NCC3` was tested. Which outcome did it give?
Answer: Its outcome is “inactive”.

Question: How did the outcome turn out when `NC(Cc1cc(O)c(O)cc1O)C(=O)O` (stereo not given) was run?
Answer: The outcome was “inactive”.

Question: `O=C(O)c1cc[c]([Hg][Cl])cc1` was tested. Which outcome did it give?
Answer: Its outcome is “inactive”.

Question: How did the outcome turn out when `CN(N=O)c1cc(O)ccc1O` was run?
Answer: Its outcome is “inactive”.

Question: `CCCN(CCC)[C@@H]1CCc2cccc(O)c2C1` was tested. Which outcome did it give?
Answer: Its outcome is “inactive”.

Question: How did the outcome turn out when `CCCN(CCC)CCc1c[nH]c2ccc(C(N)=O)cc12` was run?
Answer: The outcome was “inactive”.

Question: Which outcome does the source give for `C[Se]C[C@H](N)C(=O)O` here?
Answer: The outcome was “inactive”.

Question: Which outcome does the source give for `CC(C)(C)c1cc(C=C(C#N)C#N)cc(C(C)(C)C)c1O` here?
Answer: The outcome was “inactive”.

Question: How did the outcome turn out when `C[N+](C)(C)CC#CCN1CCCC1=O` was run?
Answer: Its outcome is “inactive”.

Question: Which outcome does the source give for `N[C@@H](Cn1oc(=O)[nH]c1=O)C(=O)O` here?
Answer: Its outcome is “inactive”.

Question: How did the outcome turn out when `CCOC(=O)c1ncn2c1[C@@H]1CCCN1C(=O)c1cc(OC)ccc1-2` was run?
Answer: Its outcome is “inactive”.

Question: Which outcome does the source give for `CN1CCc2cccc(Cl)c2CC1` here?
Answer: Its outcome is “inactive”.

Question: Which outcome does the source give for `COC(=O)N1CCN(C(=O)Cc2ccc(Cl)c(Cl)c2)C(CN2CCCC2)C1` (stereo not given) here?
Answer: Its outcome is “inactive”.

Question: With `CP(=O)(O)C1=CCNCC1` as the compound, how does the outcome read?
Answer: The outcome was “inactive”.

Question: Which outcome does the source give for `NC(=O)COc1c(F)cc(SCCNS(=O)(=O)c2ccccc2)cc1F` here?
Answer: The outcome was “inactive”.

Question: Which outcome does the source give for `N[C@@]1(C(=O)O)CC[C@@H](C(=O)O)C1` here?
Answer: Its outcome is “inactive”.

Question: With `CNC(=O)OCC[N+](C)(C)C` as the compound, how does the outcome read?
Answer: The outcome was “inactive”.

Question: With `CN1CC[C@@]2(C)c3cc(O)ccc3N(C)C12` (stereo not given in full) as the compound, how does the outcome read?
Answer: The outcome was “inactive”.

Question: `NCC(CP(=O)(O)O)c1ccc(Cl)cc1` (stereo not given) was tested. Which outcome did it give?
Answer: The outcome was “inactive”.

Question: How did the outcome turn out when `CC(N)Cc1c[nH]c2ccc(O)cc12` (stereo not given) was run?
Answer: Its outcome is “inactive”.

Question: For `CCS(=O)(=O)Nc1cccc(C(=C2CCCCC2)c2cnc[nH]2)c1`, which outcome is on record?
Answer: The outcome was “inactive”.

Question: With `Clc1ccc(N2CC3CCC(C2)N3)nn1` as the compound, how does the outcome read?
Answer: The outcome was “inactive”.

Question: `C[C@]12Cc3cn4c(nc3C=C1CCC1C2CC[C@@]2(C)[C@H]1CC[C@@]2(O)C#N)nc1ccccc14` (stereo not given in full) was tested. Which outcome did it give?
Answer: The outcome was “inactive”.
